The structures appear in SMILES notation. Values joined by “and” are separate entries in the source; they are usually repeats but may differ in a detail not shown here. Identical values can stand only once. Results filed as inconclusive are left out. Active and inactive are the calls of the source. Calls follow the shape of the dose curve; as a rule, active = well fitted inhibition curve with a large enough effect; inconclusive = small, poorly fitted or top-dose-only effect; inactive = flat fitted curve, though single readings scatter.

In the assay the target is 15-hydroxyprostaglandin dehydrogenase [NAD(+)] (Homo sapiens) (UniProt P15428). Nature of the assay: Extended Characterization of HPGD Inhibitors: Activity in Primary Assay (HPGD). The conditions noted are these: recombinant HPGD, NADH fluorescence, PGE2 substrate; series mostly up to 57.1 µM. The source says: The central role of HPGD is to inactivate prostaglandins such as prostaglandin E2 (PGE2) or prostaglandin D2 (PGD2). These prostaglandins are involved in a number of processes, including inflammation, differentiation, and cellular signaling, which makes HPGD an important target for pharmacological intervention. Inhibition of 15-PGDH (HPGD) activity was screened by utilizing prostaglandin as an electron donor and NAD+ as an electron acceptor/cofactor. An increase in the fluorescence intensity due to conversion of NAD+ to NADH was used to measure the enzyme activity. All compounds were screened using a qHTS approach, where compounds are assayed using at least seven concentrations to generate concentration-response curves for every compound. Briefly, qHTS uses an inter-plate dilution method where the first plate contains the highest concentration of a set of compounds in DMSO, while subsequent plates contain the same compounds in the same well locations, but at successive lower concentrations. NIH Chemical Genomics Center [NCGC] NIH Molecular Libraries Probe Centers Network [MLPCN] MLPCN Grant: MH084681 Assay Submitter (PI): Structural Genomics Consortium
Sequence of 15-hydroxyprostaglandin dehydrogenase [NAD(+)] (Homo sapiens) (P15428 whole entry, looked up): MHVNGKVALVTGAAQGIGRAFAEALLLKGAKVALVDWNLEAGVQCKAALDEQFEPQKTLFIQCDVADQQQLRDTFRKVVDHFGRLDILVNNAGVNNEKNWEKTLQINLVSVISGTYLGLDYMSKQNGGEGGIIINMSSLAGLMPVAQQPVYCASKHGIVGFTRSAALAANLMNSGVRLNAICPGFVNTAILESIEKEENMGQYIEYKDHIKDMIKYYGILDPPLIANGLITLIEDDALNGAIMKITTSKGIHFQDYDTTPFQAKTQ
Three uL of enzyme (20 nM final concentration) were dispensed to 1536-well Greiner black solid bottom plates. Compounds (23 nL) were transferred via Kalypsys PinTool. The plates were incubated for 15 min at room temperature, and then 1 uL of substrate/cofactor solution (Substrate/cofactor solution: 1 mM NAD+ and 30 uM prostaglandin (Sigma, prostaglandin E2, #P5640)) were added to start the reaction. The plates were immediately transferred to and read 4 times every 30 seconds on a ViewLux High-throughput CCD imager (Perkin-Elmer) using 340 nm excitation and 450 nm emission fluorescence protocol. The fluorescence intensity difference between the last and the first time points, normalized against controls, was used to compute reaction progress.
For the compound `Cc1cc(-c2nnc3n2CCCCC3)c(C)n1-c1ccc(C(F)(F)F)cc1`, the Potency was 68.1 nM (active).
Turning to `Cc1cc(-c2nnc3n2CCCC3)c(C)n1-c1ccccc1`, the Potency is 192 nM (active).
With `Cc1cccc(-n2cnc3cc(C(=O)N4CCCC(c5ccccc5)C4)ccc32)c1` (stereo not given) the figure was 429 nM (active).
For the compound `Cc1ccc(-n2c(C)cc(-c3nnc4n3CCCCC4)c2C)cc1`, the Potency was 34.1 nM (active).
With `O=C(c1ccc2c(c1)ncn2-c1cccc(C(F)(F)F)c1)N1CCCCC1` the figure was 48.2 nM (active); with `Cc1cc(-c2nnc3n2CCCCC3)c(C)n1-c1ccc(Cl)c(Cl)c1`, 21.5 nM (active); with `COc1ccc(-n2cnc3cc(C(=O)N4CCCCC4)ccc32)cc1`, 19.2 nM (active).
With `Cc1cccc(-n2cnc3cc(C(=O)N4CCCC(C(F)(F)F)C4)ccc32)c1` (stereo not given) the figure was 68.1 nM (active); with `N#Cc1cccc(CSc2nc3ncc(Br)cc3[nH]2)c1`, 136 nM (active).
As for `Cc1cc(-c2nnc3n2CCCCC3)c(C)n1-c1ccccn1`, the Potency is 1080 nM (active).
Turning to `Cc1cccc(-n2cnc3cc(C(=O)N4CCC(N5CCOCC5)CC4)ccc32)c1`, the Potency entry was “inactive”.
Then `Cc1cccc(-n2cnc3cc(C(=O)N4CCCCCC4)ccc32)c1`, with 27.1 nM (active).
In the case of `Brc1cnc2nc(SCc3ccccc3)[nH]c2c1`, the Potency was 8570 nM (active).
Then `Cc1cc(-c2nnc3n2CCCCC3)c(C)n1-c1ccc(C#N)cc1`, with 96.1 nM (active); and `Brc1cnc2nc(SCc3ccncc3)[nH]c2c1`, with 1520 nM (active); and `Cc1cccc(-n2cnc3cc(C(=O)N4CCCC(C(C)C)C4)ccc32)c1` (stereo not given), with 48.2 nM (active).
Then `Cc1cccc(-n2cnc3cc(C(=O)N4CCCC(C)(C)C4)ccc32)c1`, with 68.1 nM (active).
Consider `O=C(c1ccc2c(c1)ncn2-c1cccc(Cl)c1)N1CCCCC1`, for which the Potency was 12.1 nM (active).
Regarding `N#Cc1ccc(CSc2nc3ncc(Br)cc3[nH]2)cc1`, the Potency is 482 nM (active).
As for `Cc1cccc(-n2cnc3cc(C(=O)N4CCC(C(F)(F)F)CC4)ccc32)c1`, the Potency was 1520 nM (active).
For the compound `Cc1cccc(-n2cnc3cc(C(=O)N4CCN(C)CC4)ccc32)c1`, the Potency is 2710 nM (active).
Then `Cc1cccc(-n2cnc3cc(C(=O)N4CCC(Br)CC4)ccc32)c1`, with 76.4 nM (active); and `CC(C)(C)c1ccc(-n2cnc3cc(C(=O)N4CCCCC4)ccc32)cc1`, with 54.1 nM (active); and `COc1ccccc1-n1cnc2cc(C(=O)N3CCCCC3)ccc21`, with 27.1 nM (active).
With `Cc1cccc(-n2cnc3cc(C(=O)N4CC(C)CC(C)C4)ccc32)c1` (stereo not given) the figure was 271 nM (active); with `COc1ccc(CSc2nc3ncc(Br)cc3[nH]2)cc1F`, 85.7 nM (active); with `Cc1cc(-c2nnc3n2CCCCC3)c(C)n1-c1cccc(C(F)(F)F)c1`, 48.2 nM (active).
With `Cc1cccc(-n2cnc3cc(C(=O)NC4CCCC4)ccc32)c1` the figure was 961 nM (active).
With `Cc1ccc(-n2cnc3cc(C(=O)N4CCCCC4)ccc32)cc1`, the Potency was 19.2 nM (active).
As to `Cc1cccc(-n2cnc3cc(C(=O)N4CCCCC4)ccc32)c1`, the Potency is 34.1 nM (active) and 19.2 nM (active).
